# Experimental data as given in PubChem BioAssay (NCI).
# The panel holds about 79,000 compounds, 15% with a hit somewhere; the sample as a whole holds those more often. Values without a mark were called inactive. The source made the active and inactive calls. Rule as the data show it: active = growth inhibition above about 70%; inactive = the rest.
# How the values were obtained:
# [1] = NCI Yeast Anticancer Drug Screen. Data for the rad50 strain (AID 155);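 also: 0% = growth of vehicle-only cultures of the same strain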; conditions: S. cerevisiae rad50 strain growth inhibition; at 50.0 µM; hits give high values
# Outline: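 Genetically altered yeast (DNA repair pathway); compound treatment; growth inhibition vs vehicle ctrl.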
# [2] = NCI Yeast Anticancer Drug Screen. Data for the mec2-1 strain (AID 157); conditions: S. cerevisiae mec2-1 strain, at 50.0 µM, hits give high values
# Outline: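 Using mec2-1 yeast: add compound, measure growth, express inhibition versus vehicle-treated cultures.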
# [3] = NCI Yeast Anticancer Drug Screen. Data for the sgs1 mgt1 strain (AID 161);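 also: 0% = growth of cultures given vehicle only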; conditions: S. cerevisiae sgs1 mgt1 strain, at 50.0 µM, hits give high values
# Outline: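 Percent growth inhibition was derived by comparing compound-exposed mutant yeast with vehicle-exposed cultures. The strain carries alterations in DNA damage repair.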
# [4] = NCI Yeast Anticancer Drug Screen. Data for the cln2 rad14 strain (AID 165);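 also: 0% = growth equal to vehicle treated cultures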; conditions: S. cerevisiae cln2 rad14 strain, at 50.0 µM, hits give high values
# Outline: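 Yeast strain cln2 rad14, bearing defects in cell cycle control and DNA repair, serves as the test system; values reflect growth inhibition compared with vehicle.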
# [5] = NCI Yeast Anticancer Drug Screen. Data for the bub3 strain (AID 167); conditions: S. cerevisiae bub3 mutant strain, at 50.0 µM, hits give high values
# Outline: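 Yeast carrying a defined mutation is treated with each compound, and growth is compared with that of vehicle-exposed cells to give inhibition.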
# [6] = NCI Yeast Anticancer Drug Screen. Data for the mlh1 rad18 strain (AID 175); conditions: S. cerevisiae mlh1 rad18 strain growth inhibition; at 50.0 µM; hits give high values
# Outline: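 Steps: expose repair-defective yeast to compound; measure growth; express inhibition against vehicle-treated controls.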
SMILES,growth inhibition [1],growth inhibition [2],growth inhibition [3],growth inhibition [4],growth inhibition [5],growth inhibition [6]
Cc1c([N+](=O)[O-])cc(C(C)(C)C)c(OC(=O)CCl)c1[N+](=O)[O-],99.5% (active),99.7% (active),99.6% (active),99.2% (active),99.4% (active),99.5% (active)
O=c1[nH]c2cc([N+](=O)[O-])ccc2nc1/C=C(\O)c1ccccc1,-21.2%,-18.4%,-14.3%,-3.7%,-1.8%,3.3%
CSc1nc(NC2OC(COC(C)=O)C(OC(C)=O)C(OC(C)=O)C2OC(C)=O)c(-c2csc(N)n2)c(=O)n1C (stereo unspecified),-6.8%,-38%,-22.4%,10.2%,-8.15%,13.3%
Oc1ccc(N=Nc2ccccc2)c(O)c1,54%,29.1%,43.5%,-18.9%,46%,64%
O=c1[nH]c(=S)[nH]c2c1CN(CCCN1CCOCC1)CN2,10.3%,-8.7%,-15.8%,3.2%,-25.1%,5.45%
COc1ccc(C(=O)CC(Sc2ccccc2N)c2ccc(OC)cc2)cc1 (stereo unspecified),-16.6%,-17.9%,8.95%,-10%,6.3%,-7.3%
CC(=O)NC(CCCCNC(=O)OC(C)(C)C)C(=O)O (stereo unspecified),-31.9%,-42.2%,-23.2%,7.45%,-2.85%,-39.1%
CNc1cccc2c1C(=O)c1ccccc1C2=O,0.55%,-9.95%,19.4%,1.35%,3.85%,17.9%
CC(C)(C)c1ccc(P(=O)(O)C(C)(C)C)cc1,-9.5%,5.9%,-15.5%,35%,4.15%,6.95%
O=C(c1ccc(Cl)cc1)N(C(=S)N1CCN(c2ccccn2)CC1)C1CCCCC1,4.5%,13.7%,15.3%,6.85%,-16.6%,19.4%
CC(=O)OCCn1c([N+](=O)[O-])cnc1/C=[N+](/C)[O-],11.2%,16.9%,16.8%,1.9%,9.85%,33.3%
C=CCCCCCCCCC(=O)N(CC#N)CC(C)C,79.1% (active),82% (active),91.5% (active),76% (active),87.2% (active),91.5% (active)
[O-][n+]1ccccc1Cl,8.05%,9.9%,10.2%,-14.4%,6.85%,16.4%
Cn1cnnc1Sc1c([N+](=O)[O-])nc(-c2ccc([N+](=O)[O-])cc2)n1C,-3.5%,3.15%,10.1%,35.1%,11.6%,8.95%
CCCCCCCCCC[CH2][Sn]([CH2]CCCCCCCCCC)([CH2]CCCCCCCCCC)[CH2]CCCCCCCCCC,5.8%,7.8%,-3.4%,-16.3%,-1.25%,23.7%
CCOc1ccccc1NC(=O)/C=C1\NC(=O)CS1,-8.55%,-14.4%,27.2%,11.3%,-5.65%,40.4%
C/C=C(\C)C(=O)N/N=C\C=C\c1ccccc1,-12.2%,-10.8%,0.95%,-44.8%,-16.1%,-7.05%
O=c1[nH]nc(Cc2ccc(Cl)cc2)n1CCO,8.2%,5.95%,19.6%,3.75%,5.85%,-21.1%
O=C1C=C(c2ccccc2)C(O)(c2ccccc2)/C1=C/C=C/c1ccccc1 (stereo unspecified),-3.55%,-14.1%,6.5%,-12.2%,-5.2%,-8.35%
COC(=O)c1ccccc1C1CN=NC12Cc1cccc(C)c1C2=O (stereo unspecified),26.6%,20.2%,64.8%,43.1%,28.9%,52.6%
C/C(CC1CCCCC1)=N\NC(N)=O,0.25%,1.35%,-5.8%,13.2%,-10.9%,-27.1%

SMILES,growth inhibition [1],growth inhibition [2],growth inhibition [3],growth inhibition [4],growth inhibition [5],growth inhibition [6]
N/C(=N\N=C\c1c[nH]c2cc(C(F)(F)F)ccc2c1=O)NO,-10.9%,-7.45%,28.4%,11.1%,2.9%,2.25%
COc1cc(O)c(Cc2ccccc2O)c(O)c1C(=O)CCc1ccccc1,-17.4%,-34.5%,-13.5%,-5.65%,-35.9%,-7.9%
O=N/C(=C(\c1ccccc1)N1CCOCC1)c1ccccc1,-10.2%,11.8%,9.6%,-2.45%,-20.6%,6.45%
C[N+]1(C)CCOC(O)(c2ccccc2)C1 (stereo unspecified),-29.6%,-34%,-27.4%,-2.85%,-59.1%,-18.6%
O=C(Nc1ccsc1)c1ccccc1,-10.8%,-8.7%,-19.3%,-58.2%,-27.4%,-3.25%
Nc1nc(N)nc(C2CC3C=CC2C3)n1 (stereo unspecified),-1.55%,-13.9%,-4.4%,-10%,2.1%,-0.95%
Cc1cc2c(cc1C)NC(=O)C(NC(=O)c1ccc(Cl)cc1)C=N2 (stereo unspecified),-0.55%,15.6%,15.1%,-27.4%,5.95%,2.95%
CC(C)(O)c1ccccc1[S+]1OC(C)(C)c2ccccc21 (stereo unspecified),27.9%,17.6%,30.3%,56.8%,98.3% (active),35.8%
COC/N=C(\NC#N)NCOC,20.5%,-1%,9.5%,14%,-11.7%,23.2%
CCN(CC)C1=NS(=O)(=O)c2ccccc21,1.2%,-3.65%,9.45%,-11.4%,2.3%,0.5%
Cc1ccc(C2=Nn3c(nc4sc5c(c4c3=O)CCCC5)SC2)cc1,-25.7%,-19.4%,-39.1%,-5.9%,-27.4%,-21.8%
c1nnco1,-4.2%,0.75%,-2.5%,5.5%,6.85%,-18.2%
COc1ccccc1NC(=O)N1CCN(c2cccc(C)c2)CC1,4.5%,-2.3%,12.6%,-15.7%,37.4%,-8.4%
Nc1ncc([N+](=O)[O-])c(N)n1,2.75%,5.45%,7.75%,0.7%,-13.8%,15.9%
NC(=O)c1nc(N)nc(N)c1[N+](=O)[O-],-10.8%,-15.1%,-16.1%,-18.8%,-21.9%,-18.9%
O=[N+]([O-])c1ccc(-c2csc(Nc3ccccn3)n2)o1,81.1% (active),38.3%,84.7% (active),31.4%,40.8%,92.5% (active)
COc1ccc(CC2CCCNC2C(=O)O)cc1 (stereo unspecified),-1.65%,-13.2%,-3.55%,-38.7%,-16.6%,10.8%
CONC(CC(=O)c1ccccc1)c1ccccc1 (stereo unspecified),23.4%,6.95%,5.75%,2.7%,14.2%,5.65%
O=c1c2cc3ccccc3cc2c(=O)n2n1CC(O)C(Br)C2 (stereo unspecified),64.7%,20.9%,36.5%,-28.6%,-3.2%,17.7%
CC[n+]1ccnc2ccccc21,-11.6%,-8%,-1.35%,-7.9%,11.6%,14%
